Experimental data taken from paper PMC7826789 (International Journal of Molecular Sciences, 2021).

System: CDC2L2
Conditions: Compound Concentration (nM):1000
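Also: KINOMEscan scanMAX binding as percent activity remaining versus control; lower means stronger binding.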

Percent Control, inactive:
O=C(Nc1n[nH]c2nc(-c3ccc(O)cc3)c(Br)cc12)C1CC1 [SB-725317] 100%
COc1cccc(-c2c[nH]c3c(N/N=C/c4ccncc4)ncnc23)c1 [GW814408X] 53%
Cl.O=C(O[C@H]1CN[C@H](C#Cc2cc3ncnc(Nc4ccc5c(cnn5Cc5ccccc5)c4)c3s2)C1)N1CCOCC1 [GSK200398A] 100%
CCS(=O)(=O)c1ccc(OC)c(Nc2ncc(-c3cccc(OC)c3)o2)c1 [GW580509X] 100%
COc1ccc2cc(-c3c(-c4ccncc4)nc(-c4ccc(S(C)(=O)=O)cc4C)n3C)ccc2c1 [SB-633825] 96%
COc1ccc(COc2ccc(Cc3cnc(N)nc3N)cc2OC)cc1 [GW632580X] 75%
C[C@@H](Oc1cc(-n2cnc3ccc(OC4CCN(C)CC4)cc32)sc1C(N)=O)c1ccccc1Cl [GSK579289A] 94%
CCS(=O)(=O)c1ccc(OC)c(Nc2ncc(-c3cccc(F)c3)o2)c1 [GW621970X] 99%
COc1cc(N2CCN(C(C)C)CC2)ccc1Nc1nc(Nc2ccc(F)cc2C(=O)NC[C@@H](O)CO)c2cc[nH]c2n1 [GSK1392956A] 100%
COc1cc2ncn(-c3cc(O[C@H](C)c4ccccc4Cl)c(C(N)=O)s3)c2cc1OC [GSK237701A] 97%
Cl.O=C(Nc1ccc(Oc2ccc3[nH]c(NC(=O)c4ccccc4)nc3c2)cc1)Nc1cc(C(F)(F)F)ccc1F [GW709042A] 100%
COc1cc(C)c(N(C)C(=O)CN(C)C)cc1Nc1nc(Nc2cccc(F)c2C(N)=O)c2cc[nH]c2n1 [GSK2219385] 100%
CCc1ccc(Oc2nccc(-c3c(-c4ccc(F)cc4)ncn3C3CCNCC3)n2)cc1 [SB-242719] 66%
CC1=C(C(=O)Nc2ccc3[nH]ncc3c2)C(c2ccc3ccccc3c2)CC(=O)N1 (stereo not shown) [GSK270822A] 90%
Nc1ncnc2occ(-c3ccc(NC(=O)Nc4cc(C(F)(F)F)ccc4F)cc3)c12 [GW770249X] 68%
O=C1Nc2ccc(C(=O)c3ccco3)cc2C1=Cc1cc(Cl)c(O)c(Cl)c1 [GW406108X] 98%
COc1ccc2[nH]c3c4[nH]c5ccc(OC)cc5c4c4c(c3c2c1)C(=O)NC4=O [GW296115X] 91%
CN(C)CCNC(=O)Nc1ccc(N(C)c2ccnc(Nc3ccc(CS(C)(=O)=O)cc3)n2)cc1.Cl [GW830900A] 89%
Cl.c1ccc(Cc2nc3ccc(Nc4ncnc5ccccc45)cc3[nH]2)cc1 [GR269666A] 100%
COc1ccc2c(-c3ccnc(Nc4cccc(OC(F)(F)F)c4)n3)cnn2n1 [GW810372X] 100%
COc1cccc(-n2ncc3c(N/N=C/c4ccncc4)ncnc32)c1 [GW784752X] 97%
COc1cc(/C=N/Nc2ncnc3[nH]ncc23)ccc1O [GW578748X] 100%
NS(=O)(=O)c1ccc(N/N=C2\C(=O)Nc3ccc(C(=O)NCCc4c[nH]cn4)cc32)cc1 [GW300660X] 100%
NS(=O)(=O)c1ccc(N/N=C2\C(=O)Nc3ccc(-c4cnco4)cc32)cc1 [GW276655] 100%
NS(=O)(=O)c1ccc(Nc2ncc(-c3ccccc3)o2)cc1 [GW572399X] 100%
C/C(Nc1ccc(S(N)(=O)=O)cc1)=C1/C(=O)Nc2ccccc21 [GW335962X] 81%
Cl.O=S1CCN(Cc2ccc(-c3ccc4ncnc(Nc5ccc(OCc6ccccc6)c(F)c5)c4c3)o2)CC1 [GW576924A] 100%
CN(C)c1cc2c(Nc3ccc4c(cnn4Cc4ccccc4)c3)ncnc2cn1 [GW282974X] 100%
CCn1c(-c2nonc2N)nc2c(C#CC(C)(C)O)nc(OCCNC)cc21.Cl [GSK949675] 100%
CC(C)COC(=O)c1ccc2c(c1)/C(=C/Nc1ccc(S(N)(=O)=O)cc1)C(=O)N2 [GW416981X] 100%
CC1=C(C(=O)Nc2ccc3[nH]ncc3c2)C(c2ccc(Cl)c(Cl)c2)CC(=O)N1 (stereo not shown) [GSK299115A] 96%
NS(=O)(=O)c1ccc(N/N=C2\C(=O)Nc3ccc(Cl)cc32)cc1 [GW280670X] 100%
COc1cc(C=NNc2ncnc3c2cnn3-c2ccccc2)ccc1O [GW513184X] 100%
COc1cc2ncnc(Nc3ccc4c(cnn4Cc4ccccc4)c3)c2cc1OC.Cl [GW282449A] 100%
COC(=O)Nc1nc2ccc(Oc3ccc(NC(=O)Nc4cc(C(F)(F)F)ccc4F)cc3)cc2s1.Cl [GW693917A] 78%
NS(=O)(=O)c1ccc(N/N=C2\C(=O)Nc3ccc(C(=O)NCc4ccncc4)cc32)cc1 [GW300657X] 82%
Cl.O=C(Nc1ccc(Oc2ccc3[nH]c(NC(=O)c4ccco4)nc3c2)cc1)Nc1cc(C(F)(F)F)ccc1F [GW683134A] 100%
